# In PubChem BioAssay AID2685 (National Center for Advancing Translational Sciences (NCATS), 2010):
# Among all 320,000 compounds or so, about 2,100 (0.66%) were called active. Roughly 53% stayed inconclusive and do not appear here. Calls come from the whole dose curve; as a rule, active = well fitted inhibition curve with a large enough effect in the signal ratio, with a control signal flat (not every such curve was filed as active); inconclusive = small, poorly fitted or top-dose-only effect, or effect the other way, or a change in a side signal; inactive = flat fitted curve, though single readings scatter; the % refers to the signal ratio. Many of the other results were omitted from the sample, so actives are more common in it than they were.
# Test: qHTS Assay for Lipid Storage Modulators in Drosophila S3 Cells;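 for cell number change: cells counted by Cell Tracker Red CMTPX staining in the red channel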; for lipid storage change, negative = inhibition: % is set by controls: 0 for no effect and ±100 for the full control effect
# Conditions: BODIPY lipid droplet fluorescence, 18-24 h, cells fed with added oleic acid; cell number change: measured here: cell count max response; series mostly up to 46.1 µM
# Summary of the method: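 Drosophila S3 cells loaded with oleic acid (400 uM, as added) and compounds at several concentrations; lipid droplets imaged by 488-nm laser-scanning cytometry, 500–530 nm intensity and object ratio to cell channel. Percent activity normalized to 20 uM Triacsin C.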
# Potency is the fitted concentration of half-maximal effect.
SMILES,Potency,cell number change,"lipid storage change, negative = inhibition"
COc1cc2c(cc1OC)C(c1ccc3c(c1)OCO3)C1=C(CC(C)(C)CC1=O)N2 (stereo unspecified),inactive,-17.2%,
CCOC(=O)N1CCN(C(=O)COc2ccc(S(=O)(=O)NC(C)C)cc2)CC1,inactive,-5.69%,
COc1ccc(-c2n[nH]c(=S)n2N)c(OC)c1,inactive,-28.8%,
Cc1ccc(N2CCN(S(=O)(=O)c3cccs3)CC2C)cc1 (stereo unspecified),3.66 µM (active),-24.3%,
Cn1ccsc1=NC(=O)c1cccc(OC(F)F)c1,inactive,-7.04%,
O=C(CSc1cn[nH]n1)Nc1ccccc1F,,16.5%,-23.4% [at 0.0737 µM] (inactive)
CN(CCc1ccccn1)Cc1ccc(Cl)cc1,inactive,7.49%,
COC(=O)c1cc(OC)c(OC)cc1NC(=S)N1CCN(c2ccccn2)CC1,inactive,-13.1%,
COc1ccccc1CNCc1cc(OC)c(OC)cc1OC,inactive,-2.42%,
CCN(CC)S(=O)(=O)c1ccc2oc(C(=O)NCC3COc4ccccc4O3)c(C)c2c1 (stereo unspecified),0.461 µM (active),-14.2%,
C/C(=C\c1ccco1)C1Nc2cccc3cccc(c23)N1,18.4 µM (active),-14.8%,
COC(=O)[C@H](CC(C)C)NC(=O)N1CCCCC1C (stereo partly specified),inactive,-11.4%,
Cc1ccc(CN2C(=O)/C(=C3\SC(N4CCOCC4)=NC3=O)c3cc(Br)ccc32)cc1,inactive,15.8%,
COc1ccc(Br)cc1CN1CCCCCCC1,inactive,9.97%,
Nc1nonc1-n1nnc(C(=O)N/N=C/c2ccoc2)c1-c1ccccc1,inactive,11.3%,
CCn1c(CSc2nc(C)cs2)nc2cc(S(=O)(=O)N(C)C)ccc21,inactive,-5.93%,
COc1ccc2[nH]c(=O)c(CN(CCN(C)C)C(=O)NCc3ccccc3)cc2c1,inactive,17.8%,
CCOc1ccccc1NS(=O)(=O)c1ccc2c(c1)N(C)CCO2,7.31 µM (active),-20.1%,
COCCNC(=O)c1onc(CSc2nc3ccccc3[nH]2)c1C(=O)NCCOC,inactive,-7.78%,
O=C(CCS(=O)(=O)c1ccccc1)Nc1nc2cc3c(cc2s1)OCO3,inactive,-2.46%,
Cc1cc(C)c(C#N)c(SCCN2CCCCC2)n1,inactive,-24.3%,
COc1cc2c(cc1OC)CN(c1nc(-c3cccnc3)nc3ccccc13)CC2,inactive,13.3%,
Cc1cc(C)c(S(=O)(=O)N2CCOC2CNC(=O)C(=O)NCCCN2CCOCC2)c(C)c1 (stereo unspecified),inactive,8.11%,

SMILES,Potency,cell number change,"lipid storage change, negative = inhibition"
O=C(O)CN1C(=O)SC(Nc2ccccc2)C1=O (stereo unspecified),inactive,7.54%,
O=C(CCc1nnc(COc2ccccc2)o1)NCc1ccccc1,inactive,-8.23%,
Cc1ccc(S(=O)(=O)N2CCN(C3CCN(Cc4ccccc4)CC3)CC2)cc1,inactive,-12.2%,
CCCCC/C=C\C/C=C\C/C=C\C/C=C\CCCC(=O)O,inactive,-29.6%,
C/C(=N\NC(=O)c1ccc(Cl)cc1)c1cccc(NC(=O)c2cccnc2)c1,inactive,13.4%,
CNC(=O)c1[nH]nc2c1CCc1ccccc1-2,inactive,13.3%,
CCCCS(=O)(=O)N1CCCC(C(=O)NCCc2ccccc2)C1 (stereo unspecified),inactive,-7.87%,
Cc1ccc(C(CNC(=O)Nc2ccccc2)N2CCN(C)CC2)cc1 (stereo unspecified),7.31 µM (active),20.2%,
c1ccc(C2CCC(N3CCC(N4CCCCC4)CC3)CC2)cc1 (stereo unspecified),inactive,-17%,
Cc1ccc[n+](CC(=O)c2ccc(Br)cc2)c1,11.6 µM (active),14.7%,
CSc1nnc(C)c(=O)n1COC(=O)COc1ccc(F)cc1,inactive,,
CCS(=O)(=O)c1ccc2c(c1)NC(=O)C(CCO)O2 (stereo unspecified),inactive,7.6%,
CCSc1nnc2c(n1)[nH]c1c(C)cccc12,20.6 µM (active),-28.9%,
Cc1cc(OCC(=O)Nc2ccccn2)c2c(C)c(C)c(=O)oc2c1,7.31 µM (active),-10.4%,
CCCS(=O)(=O)c1nc(S(=O)(=O)c2ccc(C)cc2)c(N2CCC3(CC2)OCCO3)s1,inactive,-26.8%,
N#Cc1ccccc1COC(=O)c1cc(=O)c2ccccc2o1,inactive,7.26%,
O=C(CSc1nncs1)Nc1ccc(N2CCCCC2)cc1,inactive,-24%,
O=C(O)[C@H]1CCCC[C@H]1C(=O)NCCc1ccccc1,inactive,7.81%,
Cc1cc(C)cc(OCC(=O)OCC(=O)NC2CCCCCCC2)c1,inactive,-3.74%,
COc1cccc(/C=C2\SC(=O)N(CC(=O)NC3CCS(=O)(=O)C3)C2=O)c1 (stereo unspecified),inactive,0.472%,
Cc1ccccc1N1C(=O)C(Cl)=C(N2CCCCCC2)C1=O,inactive,-0.204%,
CCC(C)(C)NC(=O)CN(Cc1cccs1)C(=O)C(=O)Nc1ccc2c(c1)OCCO2,inactive,3.41%,
Cc1ccc(N(Cc2ccccc2)C(=O)c2cccc(S(=O)(=O)N3CCN(C)CC3)c2)cc1,inactive,-1.81%,

SMILES,Potency,cell number change,"lipid storage change, negative = inhibition"
CCCC[C@@H]1CNC(=O)C(=O)N1CCc1cc(C(F)(F)F)cc(C(F)(F)F)c1,inactive,3.93%,
Clc1ccc(OCc2nc(-c3ccncc3)no2)c(Cl)c1,inactive,,
COc1ccc(NC(=O)/C=C/c2ccc(Br)o2)cn1,inactive,2.5%,
CN1CCC(N2CCCC(C(=O)O)C2)CC1 (stereo unspecified),6.51 µM (active),6.8%,
COc1ccc(-c2cc3nc(C)c(CCC(=O)N4CCN(c5ccccn5)CC4)c(C)n3n2)c(OC)c1,inactive,-15.1%,
C/C(=N\NC(=O)c1cccc(S(=O)(=O)N2CCOCC2)c1)c1ccc(OC(F)F)cc1,inactive,8.64%,
O=C(c1ccccc1)N1CCN(S(=O)(=O)N2CCCCCC2)CC1,inactive,22.9%,
CCOc1ccc(NC(=O)CN(C)C(=O)COc2cccc3c2OC(C)(C)C3)cc1OCC,inactive,-24.3%,
COc1ccc(NC(=O)COc2ccc3c(c2)CCC3)cc1,8.2 µM (active),,
O=C(Nc1ccc(OCC(=O)N2CCOCC2)cc1)c1cncc(Br)c1,inactive,9.01%,
O=C(Nc1c2c(nn1-c1ccc(F)cc1)CS(=O)(=O)C2)c1ccc(S(=O)(=O)N2CCOCC2)cc1,inactive,-2.12%,
CCC(C)(C)n1nnnc1C(c1ccccc1)N1CCN(C2CCCC2)CC1 (stereo unspecified),inactive,-10.2%,
C/C(=C\C=C(C#N)C#N)c1cc(C#N)c(N)o1,16.4 µM (active),-22.3%,
COC(=O)CCC(=O)Nc1ccc(Br)cc1,inactive,-3.41%,
CS(=O)(=O)c1ncc(Cl)c(C(=O)Nc2ccc(OC(F)F)cc2)n1,18.4 µM (active),-13.9%,
Cc1ccc(NC(=O)CC(C)CC2=NS(=O)(=O)c3ccccc3N2)cc1 (stereo unspecified),inactive,4.79%,
CNC(=O)C1CCC(=O)N1Cc1ccccc1Cl (stereo unspecified),29.1 µM (active),-10.4%,
COc1ccc(N(CC(=O)NC2CCCC2)C(=O)Cn2nnc(-c3ccc(F)cc3)n2)cc1,inactive,7.89%,
O=C(Nc1ncccn1)c1cccc(F)c1,inactive,-18.7%,
CC(C)NCC(O)COCCOc1ccc(Br)cc1 (stereo unspecified),inactive,23.8%,
CCCNC(=O)CCCCn1c(=S)[nH]c2c([nH]c3ccc(OC)cc32)c1=O,inactive,24.9%,
COc1ccc(-c2csc(NC(=O)c3cccc(N4C(=O)CCC4=O)c3)n2)cc1OC,inactive,19.9%,
O=C(CN(C(=O)c1csnn1)c1cccc(F)c1)NCc1ccc2c(c1)OCO2,inactive,8.12%,

SMILES,Potency,cell number change,"lipid storage change, negative = inhibition"
COc1ccc(CNC(=O)CN2c3ccccc3S(=O)(=O)c3ccccc32)cc1,inactive,,
CCc1ccc2[nH]c(=O)c(CN(CCN(CC)CC)C(=O)Nc3ccccc3OC)cc2c1,inactive,22.1%,
O=C1NCCCC1C(=O)NCCN1C(=O)CCC1=O (stereo unspecified),inactive,-2.23%,
CCCCNC(=O)C1CCCN1C(=O)NC1CCCCC1 (stereo unspecified),inactive,9.73%,
COC(=O)[C@H](CCSC)NC(=O)NCc1ccccc1F,inactive,-14.5%,
Cc1ccc(N=Nc2c(O)[nH]c3ccc(F)cc23)cc1,9.2 µM (active),2.25%,
COc1cc(CC(=O)NCc2ccco2)cc(OC)c1OC,inactive,,
COCCCNC(=O)CC(NS(=O)(=O)c1ccc(C)cc1)c1ccco1 (stereo unspecified),inactive,0.789%,
COc1ccc(CCNC(=O)c2cc(-c3ccccc3O)n[nH]2)cc1OC,inactive,4.36%,
COc1ccc(/C=C2\N=C(C)N(c3ccc4ccccc4c3)C2=O)cc1OC,5.17 µM (active),14.3%,
CCOC(=O)C1CCCN(C(=O)Cc2ccc(C)cc2)C1 (stereo unspecified),inactive,14.8%,
CNC(=O)c1oc(-c2ccc(Cl)cc2)nc1C,2.59 µM (active),,
CC(NC(=O)c1ccccc1NC(=O)CN1CCN(c2ccccc2O)CC1)c1ccccc1 (stereo unspecified),8.2 µM (active),14.4%,
CC1NC(=O)c2ccccc2-n2c1nc1cc(F)ccc1c2=O (stereo unspecified),inactive,0.361%,
Cc1ccc(NC(=O)CSc2nnc(-c3ccc(S(=O)(=O)N4CCOCC4)cc3)n2C)cc1,inactive,,
CCCc1cc(=O)oc2cc(C)cc(OCC(=O)NCCCn3ccnc3)c12,inactive,0.597%,
COc1ccc(C(CCN(Cc2ccc(OC)c(OC)c2)C(C)=O)c2ccccc2)cc1 (stereo unspecified),inactive,-3.52%,
O=C(Nc1ccc(Cl)cc1)C1CCCN(c2ncnc3c2nc2n3CCCCC2)C1 (stereo unspecified),inactive,-19.1%,
COc1cccc(CNC(=O)c2cc(C3CC3)nc3c2cnn3C(C)C)c1,inactive,5.87%,
O=S(=O)(Nc1cccc(-n2cnnn2)c1)c1ccccc1,inactive,-16.7%,
